# Records with an inconclusive call do not appear. The source made the active and inactive calls. The call rests on the fitted dose curve; in most records, active means well fitted inhibition curve with a large enough effect; inconclusive means small, poorly fitted or top-dose-only effect; inactive means no such curve, though single readings can be large or run the other way.
# Target: Aldehyde dehydrogenase 1A1 (Homo sapiens) (UniProt P00352)
# Test: qHTS for Inhibitors of the Aldehyde Dehydrogenase Family (ALDH1A1) Confirmatory screens (AID 2061316); further: nearly all actives have a fitted effect of over 65% in size
# Details: ALDH inhibition qHTS; series mostly up to 47.3 µM
# Potency means the concentration at half of the fitted maximal effect.
row,Structure (SMILES),Potency
1,FC(F)(F)c1ccccc1-c1nc(NCc2ccc(-c3ccc(Cl)c(Cl)c3)cc2)c2ccccc2n1,20.1 µM (active)
2,O=c1c2ccccc2nc2sc(NS(=O)(=O)c3ccc4c(c3)CCC4)nn12,8.96 µM (active)
3,O=C1c2ccccc2NC(c2ccc(-c3cccc(Cl)c3)o2)N1O (stereo unspecified),22.5 µM (active)
4,COc1cccc(CNc2ccc(S(=O)(=O)Nc3cccs3)cc2)c1O,0.634 µM (active)
5,O=S1(=O)N=C(Oc2ccc(Br)cc2)c2ccccc21,12.7 µM (active)
6,CN(CC(=O)Nc1ccc(N2CCOCC2)cc1)Cc1cccc2ccccc12,11.3 µM (active)

# — PubChem BioAssay (NCATS)
